D1 antag – human D1 dopamine receptor antagonism. HEK293 TREx D1 cells, calcium flux, dopamine EC80; hits give low values. activity change, negative = inhibition, % at 10 µM. 360,000 tested, 3.2% active. AID 504652; in the data active means activity change below about -30%
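Kinetic fluorescence of a calcium dye serves as the read-out. D1-expressing Hek293 Trex cells, induced overnight at 30 C, are exposed to compound for 180 s before an EC80 dopamine addition, then read 180 s further.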
TRHR agonist – activates the human TRH receptor; activation, % at 2 µM; 360,000 tested, 0.18% active; TRHR cells, calcium flux fluo-8, FDSS agonist mode; AID 493084
Target sequence (P34981 whole entry, looked up): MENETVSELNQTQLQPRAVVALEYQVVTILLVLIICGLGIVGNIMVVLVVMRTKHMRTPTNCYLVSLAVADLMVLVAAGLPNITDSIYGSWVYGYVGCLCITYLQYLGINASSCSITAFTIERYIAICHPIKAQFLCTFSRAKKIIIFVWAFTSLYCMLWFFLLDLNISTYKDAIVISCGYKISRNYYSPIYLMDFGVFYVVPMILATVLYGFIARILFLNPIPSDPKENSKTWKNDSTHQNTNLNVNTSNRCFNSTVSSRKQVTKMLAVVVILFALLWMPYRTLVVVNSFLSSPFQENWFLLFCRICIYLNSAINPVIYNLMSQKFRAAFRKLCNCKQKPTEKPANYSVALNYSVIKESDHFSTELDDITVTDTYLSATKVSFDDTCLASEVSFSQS
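TRHR-expressing cells, plated overnight in medium with 10% serum, were loaded with fluo-8 calcium dye at room temperature. After a 10 s baseline, library compound was pin-added and calcium release was recorded kinetically (ex 480/em 530) as agonist response.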
D1 agonist – human D1 receptor agonism; HEK293 T-REx D1 cells, calcium flux, agonist mode; 360,000 tested, 1% active; P21728; activation, % at 2 µM
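Inducible HEK293 T-REx D1 cells, force-coupled to calcium signalling, were plated at 4000 cells/well with tetracycline and held overnight at 30 C. After no-wash calcium dye loading, compound-evoked calcium rise over 180 s flagged agonists.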
D1 potentiator – human D1 dopamine receptor positive modulation; HEK293 TREx D1 cells, calcium flux, dopamine EC20 potentiation; potentiation, % at 10 µM; 360,000 tested, 0.036% active; AID 504651; in the data active means potentiation above about 30%
TRHR PAM – TRH receptor (human) allosteric enhancement; P34981; TRHR cells, fluo-8 calcium fluorescence, EC20 TRH enhancement; enhancement, % at 2 µM; 360,000 tested, 0.66% active; in the data active means enhancement above about 30%
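TRHR-expressing cells loaded with fluo-8 calcium dye were read kinetically (ex 480/em 530) during compound addition, then stimulated with an EC20 of TRH (10 nM final). Enhancement of the Gq-mediated intracellular calcium response was scored.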
A number is an active result; . = inactive; / = no result given. The list is not random: actives were taken first. Their share in the collection is about 4.6%. Unless noted, no stated cut-off is given here; in the data, active means activation above about 30%; inactive means the rest.

SMILES | D1 antag | TRHR agonist | D1 agonist | D1 potentiator | TRHR PAM
Cc1cc(OCCCn2ccnc2)cc(C)c1Cl | -31 | . | . | . | .
CCCCc1cc(O)c(CCCC)c(O)c1 | . | . | 102.2 | . | .
Cc1n[nH]c(=S)n1/N=C/c1ccc(OCc2ccc(Cl)cc2)cc1 | -34 | . | . | . | .
CCc1ccccc1NC(=O)c1cc(S(=O)(=O)N2CCc3ccccc32)ccc1F | . | . | . | . | .
Cc1ccc(OCC(=O)NNC(=S)NC(=O)c2ccc(Br)o2)c(C)c1 | . | . | 41.3 | . | .
Cc1ccc(-c2nnc(SCC(=O)NC(C)(C)C)nc2-c2ccc(C)cc2)cc1 | . | . | . | . | .
CCCCN(CCCC)C(=S)N/N=C/c1c(C)[nH]n(-c2ccccc2)c1=O | . | . | . | . | .
CCCC(=O)NC(c1ccc(OC)cc1)c1c(O)ccc2ccccc12 (centres undefined) | . | . | . | . | .
COc1ccc(CN2C(=O)N(c3ccc(F)cc3)C(=O)C2CC(=O)Nc2ccccc2)cc1 (centres undefined) | . | . | . | . | .
COc1ccccc1CNC(=O)Cn1c(=O)nc(-c2ccccc2)c2ccccc21 | . | . | . | . | .
Cc1ccc(NC(=O)Cn2nnnc2-c2ccccc2N)cc1 | . | . | . | . | .
O=C(Cc1cccs1)N1CCN=C1SCc1ccccc1Cl | . | . | . | . | .
COc1ccc(Nc2ccc(N3C(=O)CCCC3=O)cc2[N+](=O)[O-])cc1OC | . | . | . | . | .
CCN1CCN(Cc2c(O)ccc3c2O/C(=C\C=C\c2ccccc2)C3=O)CC1 | . | . | . | . | .
CC(=O)C1=C(C)NC(SCC(=O)c2ccc(F)cc2)=C(C#N)C1c1ccco1 (centres undefined) | . | . | . | . | .
Cc1ccc(NC(=O)CSc2nnc(-c3ccc([N+](=O)[O-])cc3)o2)c(C)c1 | . | . | 51 | . | .
C#CCOc1c(Cl)cc(/C=N/O)cc1OC | -61.6 | . | . | . | .
CC(=O)Nc1ccc(S(=O)(=O)NC(C)C(=O)NCC(c2ccco2)N2CCCCC2)cc1 (centres undefined) | -46.4 | . | . | . | .
Cc1cccc(Cn2c(=O)n(-c3ccccc3C)c(=O)c3c2c2cc(C)ccc2n3C)c1 | . | . | . | . | .
CC(=O)NCCNC(=O)CCCc1nnc2n(CC(C)C)c(=O)c3sccc3n12 | . | . | . | . | .
O=c1[nH][nH]cc1C=Nc1ccc(Oc2ccccc2)cc1 | . | . | . | . | .
Cc1ccc(N2C(=O)CCSC23C(=O)N(Cc2ccccc2)c2ccccc23)cc1F (centres undefined) | . | . | . | . | .
CSc1ccc(CCNc2ncnc3onc(C)c23)cc1 | -50 | . | 35 | . | .
O=C(O/N=C(/c1ccccc1)c1ccncc1)c1cccc(F)c1 | -59 | . | . | . | .
CN(C)CCCN(C(=O)c1ccc(S(=O)(=O)N(C)Cc2ccccc2)cc1)c1nc2cc3c(cc2s1)OCO3 | -55 | . | . | . | .
SMILES | D1 antag | TRHR agonist | D1 agonist | D1 potentiator | TRHR PAM
O=S(=O)(Nc1nc2ccccc2nc1Nc1ccc(N2CCOCC2)cc1)c1cc(Cl)ccc1Cl | -49.6 | . | . | . | .
O=C(Cn1c(=O)oc2ccccc21)Nc1ccc2c(c1)OCCO2 | . | . | . | . | .
CN(C)c1nc(NCc2ccccc2)nc(SCC(=O)Nc2ccc(Cl)c(Cl)c2)n1 | . | . | . | . | .
COc1ccc(-c2ccc3c(N)c(C(=O)c4ccc(OC)c(OC)c4)sc3n2)cc1 | . | . | 78 | . | .
CCc1ccc(OCC(=O)NCCN(C)C)c(Br)c1 | -33.6 | . | . | . | .
CCc1cnc2c(c1SCC(=O)Nc1cc(Cl)ccc1OC)c(=O)n(C)c(=O)n2C | / | . | . | . | .
O=C(/C=C/c1cccs1)N1CCc2ccccc21 | -36 | . | . | . | .
CCOC(=O)c1ccc(-n2c(CCC(=O)O)ccc2-c2ccc(Br)cc2)cc1 | -31.4 | . | . | . | .
O=C(NCCCN1CCN(c2ccccc2)CC1)c1ccc2nc(CCc3ccccc3)oc2c1 | -59.9 | . | 32.5 | . | .
CC1CCCCN1S(=O)(=O)Cc1ccccc1Cl (centres undefined) | -87 | . | . | . | .
Cc1ccc(Cl)c(OCCCN(C)Cc2ccccc2)c1 | -55.3 | . | . | . | .
COC(=O)C1=NN(C(=O)c2cccc(Br)c2)C(O)(c2ccc(Cl)cc2)C1 (centres undefined) | . | . | 105.5 | . | .
Cc1sc2nc(C)n(/N=C/c3ccccc3O)c(=O)c2c1C | . | . | . | . | .
CC(=O)c1ccc(OCCCC(=O)N2CCN(S(=O)(=O)c3cc(C)ccc3C)CC2)cc1 | . | . | . | . | .
Cc1ccc2c(c1)C(c1ccncc1)=NNC(c1ccc(F)cc1)=N2 | -39 | . | . | . | .
O=C(CCN1CCN(C(c2ccccc2)c2ccccc2)CC1)N/N=C/c1ccc(O)cc1 | -72 | . | . | . | .
CCN(CC)CCNC(=O)c1ccc(-c2nc(CN3CCc4ccccc43)c(C)o2)cc1 | . | . | . | . | .
CC1=[N+](C)c2ccc3ccccc3c2C1(C)C | . | . | . | . | 35.2
COc1ccccc1Cc1noc(COc2cccc(C)c2C)n1 | -78.0 | . | . | . | .
O=C(CN1C(=O)NC(Cc2ccccc2)C1=O)Nc1ccc(F)cc1 (centres undefined) | -86 | . | . | . | .
COc1ccc(NC(=O)c2c(-c3ccc(C)cc3)nnc3ccccc23)cc1OC | . | . | . | . | .
C/C(N)=C(/C#N)C(=O)COC(=O)c1ccccc1O | . | . | . | . | .
CNc1nc(-c2ccc3c(c2)CCN3C(=O)c2cccc(F)c2)cs1 | . | . | . | . | .
CCN(CCO)Cc1csc2ccc(Cl)cc12 | . | . | . | . | .
CCCS(=O)(=O)c1nc(S(=O)(=O)c2ccc(Cl)cc2)c(N2CCC(O)CC2)s1 | . | . | . | 52 | .
SMILES | D1 antag | TRHR agonist | D1 agonist | D1 potentiator | TRHR PAM
COc1ccc(NC(=O)c2c(NCc3ccc(C)o3)sc3c2CCC(C)C3)cc1 (centres undefined) | . | . | . | . | .
COc1ccccc1OCC(=O)N(Cc1nc(-c2ccccc2)no1)C(C)C | . | . | . | . | .
CCc1ccc(CNC(=O)C2CCCN(c3nnc(C)c4c(C)n(-c5ccc(OC)cc5)nc34)C2)cc1 (centres undefined) | . | . | . | . | .
CCN(CC)Cc1c(-c2ccccc2)[nH]c2ccc(C)cc2c1=O | -48 | . | . | . | .
O=C(COCc1cc(-c2ccc3c(c2)OCO3)on1)Nc1cccc(O)c1 | . | . | . | . | .
COc1cc(OC)c(OC)cc1CNc1sc2c(c1C(=O)Nc1ccccc1OC)CCC2 | . | . | . | . | .
